Columns and labels:
Test in all cases: log2 ratio of Biotin-Ahx-Ub-VS probe labelling (fragment/DMSO); higher = less target engagement (more negative = stronger competition), active = hit call of the paper (q ≤ 0.05, log2 ratio ≤ -1)
Details in all cases: compound concentration: 200 uM; treatment time: 3 h
USP34 = USP34 (UniProt Q70CQ2)
Outline: (§1)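 HEK293T lysate (495 µg per sample, in Tris/CHAPS/IGEPAL buffer with protease inhibitors) was exposed in triplicate for 3 h to fragment at 200 µM or to vehicle, then to Biotin-Ahx-Ub-VS at 0.5 µM final for 1 h. Labelled DUBs were enriched on NeutrAvidin, digested with LysC and trypsin, and analysed by diaPASEF LC-MS/MS. Spectronaut label-free quantities were normalised to the global median, and values are average log2 ratios of fragment over vehicle from an unpaired t-test. Only proteins with ≥2 unique peptides were used.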

USP36 = target: T1, USP36 (UniProt Q9P275)
T1 sequence (whole entry): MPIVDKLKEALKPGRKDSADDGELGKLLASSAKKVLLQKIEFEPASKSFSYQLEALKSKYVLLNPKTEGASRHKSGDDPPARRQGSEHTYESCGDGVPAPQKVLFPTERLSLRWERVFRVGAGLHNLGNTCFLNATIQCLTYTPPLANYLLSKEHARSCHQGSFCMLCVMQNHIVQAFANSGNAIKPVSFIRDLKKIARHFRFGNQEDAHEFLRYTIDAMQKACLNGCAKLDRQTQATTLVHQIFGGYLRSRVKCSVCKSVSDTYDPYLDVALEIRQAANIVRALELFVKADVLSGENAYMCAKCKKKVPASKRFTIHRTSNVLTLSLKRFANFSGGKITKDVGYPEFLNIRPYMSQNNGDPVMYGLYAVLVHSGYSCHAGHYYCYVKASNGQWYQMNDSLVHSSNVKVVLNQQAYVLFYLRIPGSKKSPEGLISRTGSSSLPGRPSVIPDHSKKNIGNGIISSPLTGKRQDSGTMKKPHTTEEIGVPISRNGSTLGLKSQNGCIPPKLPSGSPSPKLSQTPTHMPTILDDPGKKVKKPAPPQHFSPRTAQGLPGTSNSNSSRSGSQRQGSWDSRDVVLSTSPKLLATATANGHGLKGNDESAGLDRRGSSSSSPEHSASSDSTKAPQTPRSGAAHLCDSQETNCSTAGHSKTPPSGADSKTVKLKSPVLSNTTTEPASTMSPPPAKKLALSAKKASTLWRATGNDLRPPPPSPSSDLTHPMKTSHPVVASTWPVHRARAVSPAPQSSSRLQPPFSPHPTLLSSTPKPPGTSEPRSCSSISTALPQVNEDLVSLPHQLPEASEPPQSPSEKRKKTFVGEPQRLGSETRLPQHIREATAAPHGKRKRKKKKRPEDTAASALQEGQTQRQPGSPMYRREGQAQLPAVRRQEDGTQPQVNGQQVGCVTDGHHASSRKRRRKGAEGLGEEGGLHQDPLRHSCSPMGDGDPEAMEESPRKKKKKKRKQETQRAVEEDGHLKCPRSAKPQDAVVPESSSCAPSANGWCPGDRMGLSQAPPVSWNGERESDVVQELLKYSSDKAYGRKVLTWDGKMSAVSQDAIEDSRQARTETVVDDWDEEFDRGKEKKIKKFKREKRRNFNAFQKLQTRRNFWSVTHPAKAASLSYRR
Outline: as §1

USP38 = target: T2, USP38 (UniProt Q8NB14)
T2 sequence (whole entry): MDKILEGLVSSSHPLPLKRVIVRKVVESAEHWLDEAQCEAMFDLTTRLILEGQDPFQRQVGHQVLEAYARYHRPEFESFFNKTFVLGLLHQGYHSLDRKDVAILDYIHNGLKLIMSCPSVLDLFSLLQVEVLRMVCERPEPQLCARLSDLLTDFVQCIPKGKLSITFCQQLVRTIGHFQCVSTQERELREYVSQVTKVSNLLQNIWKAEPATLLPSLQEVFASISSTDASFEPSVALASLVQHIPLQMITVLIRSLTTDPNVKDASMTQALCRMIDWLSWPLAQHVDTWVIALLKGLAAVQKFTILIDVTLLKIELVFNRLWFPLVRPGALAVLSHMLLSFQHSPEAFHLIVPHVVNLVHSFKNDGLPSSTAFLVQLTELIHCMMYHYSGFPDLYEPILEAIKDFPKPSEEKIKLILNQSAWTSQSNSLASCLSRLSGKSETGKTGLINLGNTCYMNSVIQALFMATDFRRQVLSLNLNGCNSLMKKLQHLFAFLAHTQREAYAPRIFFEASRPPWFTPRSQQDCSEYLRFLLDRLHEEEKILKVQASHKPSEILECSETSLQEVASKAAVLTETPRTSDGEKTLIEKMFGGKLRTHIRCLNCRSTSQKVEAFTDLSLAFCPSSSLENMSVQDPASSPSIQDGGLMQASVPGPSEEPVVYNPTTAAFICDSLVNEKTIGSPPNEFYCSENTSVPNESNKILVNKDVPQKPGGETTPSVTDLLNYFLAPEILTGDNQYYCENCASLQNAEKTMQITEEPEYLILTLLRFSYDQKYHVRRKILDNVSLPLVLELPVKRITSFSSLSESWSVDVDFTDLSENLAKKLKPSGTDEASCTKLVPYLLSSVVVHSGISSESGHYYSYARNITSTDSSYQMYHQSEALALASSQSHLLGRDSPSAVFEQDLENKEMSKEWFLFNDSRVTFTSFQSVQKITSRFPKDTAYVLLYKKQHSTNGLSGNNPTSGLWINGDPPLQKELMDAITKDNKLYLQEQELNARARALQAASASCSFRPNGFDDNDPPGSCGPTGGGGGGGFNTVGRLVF
Outline: as §1

USP39 = target: T3, USP39 (UniProt Q53GS9)
T3 sequence (whole entry): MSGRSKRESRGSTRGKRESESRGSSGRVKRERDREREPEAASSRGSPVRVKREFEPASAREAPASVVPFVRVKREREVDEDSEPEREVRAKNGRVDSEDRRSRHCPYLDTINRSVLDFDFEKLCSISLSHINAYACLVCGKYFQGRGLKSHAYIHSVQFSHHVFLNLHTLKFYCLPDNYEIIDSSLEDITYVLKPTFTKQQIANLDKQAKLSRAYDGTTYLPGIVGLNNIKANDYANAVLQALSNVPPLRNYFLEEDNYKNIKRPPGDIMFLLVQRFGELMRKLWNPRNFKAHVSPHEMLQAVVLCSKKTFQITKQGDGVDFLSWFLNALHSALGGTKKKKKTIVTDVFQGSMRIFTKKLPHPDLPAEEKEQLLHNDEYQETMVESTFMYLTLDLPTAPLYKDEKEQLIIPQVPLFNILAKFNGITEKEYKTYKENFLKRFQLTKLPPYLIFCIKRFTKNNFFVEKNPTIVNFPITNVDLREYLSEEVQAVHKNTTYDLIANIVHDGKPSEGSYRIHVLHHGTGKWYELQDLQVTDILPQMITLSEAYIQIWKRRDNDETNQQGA
Outline: as §1

USP4 = target: T4, USP4 (UniProt Q13107)
T4 sequence (whole entry): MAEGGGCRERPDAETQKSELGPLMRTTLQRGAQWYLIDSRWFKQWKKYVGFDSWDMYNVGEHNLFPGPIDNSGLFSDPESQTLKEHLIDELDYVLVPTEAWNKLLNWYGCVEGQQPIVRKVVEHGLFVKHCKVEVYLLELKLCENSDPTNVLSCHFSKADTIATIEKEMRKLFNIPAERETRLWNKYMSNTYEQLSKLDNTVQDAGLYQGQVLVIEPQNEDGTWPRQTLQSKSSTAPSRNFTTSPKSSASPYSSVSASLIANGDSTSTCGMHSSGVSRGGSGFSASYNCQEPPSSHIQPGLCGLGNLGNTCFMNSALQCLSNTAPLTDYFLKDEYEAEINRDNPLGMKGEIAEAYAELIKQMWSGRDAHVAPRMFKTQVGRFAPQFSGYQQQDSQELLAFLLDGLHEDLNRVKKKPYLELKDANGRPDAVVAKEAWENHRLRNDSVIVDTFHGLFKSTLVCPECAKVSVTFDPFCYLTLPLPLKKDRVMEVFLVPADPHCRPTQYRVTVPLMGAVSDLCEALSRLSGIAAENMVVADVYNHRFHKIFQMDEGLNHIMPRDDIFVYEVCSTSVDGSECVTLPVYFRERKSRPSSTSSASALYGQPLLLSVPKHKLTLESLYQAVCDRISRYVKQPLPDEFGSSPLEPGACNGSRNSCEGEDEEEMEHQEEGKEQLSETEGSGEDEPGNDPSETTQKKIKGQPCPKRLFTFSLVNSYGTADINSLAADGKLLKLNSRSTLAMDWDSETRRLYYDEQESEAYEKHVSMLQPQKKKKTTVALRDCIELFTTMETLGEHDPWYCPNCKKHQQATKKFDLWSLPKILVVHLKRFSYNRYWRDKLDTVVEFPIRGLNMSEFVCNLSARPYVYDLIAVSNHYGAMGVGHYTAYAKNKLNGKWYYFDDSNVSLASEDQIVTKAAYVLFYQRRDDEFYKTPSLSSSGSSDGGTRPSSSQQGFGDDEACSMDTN
Outline: as §1

Measured: log2 ratio of Biotin-Ahx-Ub-VS probe labelling

USP34, sequence (Q70CQ2 whole entry, the tested form may be a part): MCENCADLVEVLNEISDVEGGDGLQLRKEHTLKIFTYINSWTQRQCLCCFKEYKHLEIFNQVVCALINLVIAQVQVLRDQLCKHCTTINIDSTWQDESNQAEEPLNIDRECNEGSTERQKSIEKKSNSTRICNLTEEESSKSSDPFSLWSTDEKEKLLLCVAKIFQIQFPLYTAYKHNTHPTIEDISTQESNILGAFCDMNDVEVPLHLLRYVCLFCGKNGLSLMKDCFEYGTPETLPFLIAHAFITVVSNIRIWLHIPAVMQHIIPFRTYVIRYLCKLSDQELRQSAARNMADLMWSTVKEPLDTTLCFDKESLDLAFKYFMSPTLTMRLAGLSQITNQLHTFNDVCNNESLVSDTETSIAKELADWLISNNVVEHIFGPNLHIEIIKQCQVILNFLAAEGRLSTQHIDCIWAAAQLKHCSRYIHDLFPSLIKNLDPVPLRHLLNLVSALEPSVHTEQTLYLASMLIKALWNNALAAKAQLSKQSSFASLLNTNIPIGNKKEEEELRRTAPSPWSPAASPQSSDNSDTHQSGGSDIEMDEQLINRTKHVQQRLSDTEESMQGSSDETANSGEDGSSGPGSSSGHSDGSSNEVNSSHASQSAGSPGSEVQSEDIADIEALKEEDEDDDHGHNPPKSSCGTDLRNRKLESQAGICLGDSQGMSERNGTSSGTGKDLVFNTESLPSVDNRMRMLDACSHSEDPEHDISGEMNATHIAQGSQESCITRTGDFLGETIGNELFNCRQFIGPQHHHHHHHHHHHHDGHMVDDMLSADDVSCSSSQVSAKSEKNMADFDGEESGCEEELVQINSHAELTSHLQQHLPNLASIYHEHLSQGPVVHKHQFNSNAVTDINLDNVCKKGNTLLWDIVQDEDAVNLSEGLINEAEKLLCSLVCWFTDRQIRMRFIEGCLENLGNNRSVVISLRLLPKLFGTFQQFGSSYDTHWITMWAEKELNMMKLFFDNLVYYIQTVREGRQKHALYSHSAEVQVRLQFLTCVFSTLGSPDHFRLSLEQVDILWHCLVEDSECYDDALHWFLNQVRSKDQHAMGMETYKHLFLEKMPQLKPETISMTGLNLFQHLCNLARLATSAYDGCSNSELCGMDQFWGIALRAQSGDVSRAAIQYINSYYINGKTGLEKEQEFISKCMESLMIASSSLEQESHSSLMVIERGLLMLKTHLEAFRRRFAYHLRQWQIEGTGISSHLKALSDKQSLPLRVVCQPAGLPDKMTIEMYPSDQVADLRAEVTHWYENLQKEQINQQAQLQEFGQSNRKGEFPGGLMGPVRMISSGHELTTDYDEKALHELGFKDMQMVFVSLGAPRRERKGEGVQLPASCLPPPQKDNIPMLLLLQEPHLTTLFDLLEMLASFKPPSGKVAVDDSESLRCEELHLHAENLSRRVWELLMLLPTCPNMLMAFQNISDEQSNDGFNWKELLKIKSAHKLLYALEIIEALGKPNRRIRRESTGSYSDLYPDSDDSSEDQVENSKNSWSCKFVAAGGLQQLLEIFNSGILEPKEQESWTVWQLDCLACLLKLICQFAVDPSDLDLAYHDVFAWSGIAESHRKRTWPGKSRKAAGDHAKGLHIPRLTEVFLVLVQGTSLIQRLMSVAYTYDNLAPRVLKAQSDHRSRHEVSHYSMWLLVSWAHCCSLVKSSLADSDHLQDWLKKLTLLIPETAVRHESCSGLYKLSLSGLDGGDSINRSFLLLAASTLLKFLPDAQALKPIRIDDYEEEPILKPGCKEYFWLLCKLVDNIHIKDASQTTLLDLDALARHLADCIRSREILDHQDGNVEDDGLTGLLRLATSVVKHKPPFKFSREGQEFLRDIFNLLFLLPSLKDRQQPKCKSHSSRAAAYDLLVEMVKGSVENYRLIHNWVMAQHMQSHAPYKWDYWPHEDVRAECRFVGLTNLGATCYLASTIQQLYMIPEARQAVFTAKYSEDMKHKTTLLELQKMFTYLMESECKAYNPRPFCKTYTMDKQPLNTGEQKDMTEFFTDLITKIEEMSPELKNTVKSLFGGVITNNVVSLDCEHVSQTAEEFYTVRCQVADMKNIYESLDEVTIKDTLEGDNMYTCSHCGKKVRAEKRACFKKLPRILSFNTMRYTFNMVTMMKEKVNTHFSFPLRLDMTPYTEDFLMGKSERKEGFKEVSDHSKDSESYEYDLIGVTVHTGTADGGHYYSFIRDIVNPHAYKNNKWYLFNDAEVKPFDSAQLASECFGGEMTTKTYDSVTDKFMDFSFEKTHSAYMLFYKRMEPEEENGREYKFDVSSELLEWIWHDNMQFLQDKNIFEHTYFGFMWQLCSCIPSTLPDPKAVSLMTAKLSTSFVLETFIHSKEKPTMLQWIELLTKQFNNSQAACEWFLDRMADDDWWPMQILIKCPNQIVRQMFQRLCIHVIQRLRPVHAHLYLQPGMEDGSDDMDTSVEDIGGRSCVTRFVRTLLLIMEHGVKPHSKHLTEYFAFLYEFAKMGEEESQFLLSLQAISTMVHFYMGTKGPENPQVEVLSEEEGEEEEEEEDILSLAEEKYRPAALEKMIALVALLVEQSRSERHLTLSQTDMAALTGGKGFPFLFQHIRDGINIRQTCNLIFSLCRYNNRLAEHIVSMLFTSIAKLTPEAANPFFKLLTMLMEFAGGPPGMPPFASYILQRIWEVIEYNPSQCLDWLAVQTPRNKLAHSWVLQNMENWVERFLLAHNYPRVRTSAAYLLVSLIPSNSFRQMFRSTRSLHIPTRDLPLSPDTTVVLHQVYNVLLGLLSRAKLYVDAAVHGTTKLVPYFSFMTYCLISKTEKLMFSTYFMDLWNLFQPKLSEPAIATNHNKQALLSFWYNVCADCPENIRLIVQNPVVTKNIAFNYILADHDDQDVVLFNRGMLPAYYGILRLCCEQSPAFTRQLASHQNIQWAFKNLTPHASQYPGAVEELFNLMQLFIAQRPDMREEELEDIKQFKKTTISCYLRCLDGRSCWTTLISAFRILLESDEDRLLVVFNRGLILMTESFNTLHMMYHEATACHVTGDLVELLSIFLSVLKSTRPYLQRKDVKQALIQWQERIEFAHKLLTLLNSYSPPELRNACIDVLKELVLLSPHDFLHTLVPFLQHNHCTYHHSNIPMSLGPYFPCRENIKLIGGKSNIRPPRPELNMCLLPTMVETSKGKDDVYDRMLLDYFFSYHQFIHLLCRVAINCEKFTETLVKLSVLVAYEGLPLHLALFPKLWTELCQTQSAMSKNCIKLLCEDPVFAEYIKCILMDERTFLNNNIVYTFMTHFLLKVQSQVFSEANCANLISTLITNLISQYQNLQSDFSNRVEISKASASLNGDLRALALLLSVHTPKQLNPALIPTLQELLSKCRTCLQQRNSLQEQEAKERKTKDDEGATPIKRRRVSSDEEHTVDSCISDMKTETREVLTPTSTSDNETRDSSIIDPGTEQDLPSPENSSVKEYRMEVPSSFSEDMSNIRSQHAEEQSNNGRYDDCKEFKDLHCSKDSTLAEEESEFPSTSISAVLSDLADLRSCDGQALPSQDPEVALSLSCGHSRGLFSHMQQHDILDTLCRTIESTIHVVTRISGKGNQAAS

Cc1cccc(C)c1NC(=O)CCl
inactive: USP34 -0.0998 | USP36 -0.33 | USP38 -0.0307 | USP39 0.204 | USP4 -0.132

Reference: the supplement of paper PMC11732987, “Enantioselective OTUD7B fragment discovery through chemoproteomics screening and high-throughput optimisation” (Communications Chemistry, 2025)
